# From the supplement of paper PMC3545927
# Some of the results follow. The true hit rate is not given.
# Target: furin, P09958
# Assay: furin cleavage Z-score vs untreated control; higher = more cleavage, active = 3.5 or more, inactive = 1 or less, 8 variable residues between constant flanks
# Procedure: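 Multiplexed peptide-cDNA fusion cleavage assay. 8-mer variable peptides flanked by constant Cys-Ala (N-term) and Ala-Gly-Asn-Ala-Ser-Ala-Ser-Ala (C-term) and conjugated to a cDNA oligonucleotide were bead-immobilised via the N-terminus. They were treated with purified furin at a 1:10 enzyme:substrate ratio in 50 mM HEPES pH 7.5, 1 mM CaCl2, 100 mM NaCl for 7.5, 15 or 30 min. Released cDNA was counted by next-generation sequencing, and log counts versus no-furin controls were lowess-adjusted and converted to robust Z-scores.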
# Chain of furin, P09958 (P09958 whole entry): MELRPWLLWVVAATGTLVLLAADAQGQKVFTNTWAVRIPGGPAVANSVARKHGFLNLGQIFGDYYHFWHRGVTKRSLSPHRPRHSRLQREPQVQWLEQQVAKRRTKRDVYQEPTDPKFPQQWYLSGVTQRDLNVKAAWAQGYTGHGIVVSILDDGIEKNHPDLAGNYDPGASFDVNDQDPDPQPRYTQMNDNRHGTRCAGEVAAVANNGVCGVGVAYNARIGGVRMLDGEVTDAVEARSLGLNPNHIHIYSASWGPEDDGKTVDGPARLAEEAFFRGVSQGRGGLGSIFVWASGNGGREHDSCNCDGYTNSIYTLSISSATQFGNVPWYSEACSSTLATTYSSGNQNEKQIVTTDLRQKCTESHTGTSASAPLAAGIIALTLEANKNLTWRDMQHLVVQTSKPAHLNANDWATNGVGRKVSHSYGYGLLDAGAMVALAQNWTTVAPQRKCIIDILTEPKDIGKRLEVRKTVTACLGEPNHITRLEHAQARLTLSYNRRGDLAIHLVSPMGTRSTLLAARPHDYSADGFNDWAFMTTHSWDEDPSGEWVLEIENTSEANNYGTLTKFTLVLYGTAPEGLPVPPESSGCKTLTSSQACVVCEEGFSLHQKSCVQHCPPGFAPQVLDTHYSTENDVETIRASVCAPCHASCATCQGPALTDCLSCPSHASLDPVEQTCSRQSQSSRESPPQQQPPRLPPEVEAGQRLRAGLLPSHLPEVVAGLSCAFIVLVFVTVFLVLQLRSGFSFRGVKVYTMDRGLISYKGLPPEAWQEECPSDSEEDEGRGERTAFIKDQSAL
Sequence,furin cleavage Z-score (7.5 min),furin cleavage Z-score (15 min),furin cleavage Z-score (30 min)
CARRARASDRAGNASASA [FS-2176],3.3,2.19,4.92 (active)
CAIKARAACRAGNASASA [HC1519],0.264 (inactive),-0.0832 (inactive),0.862 (inactive)
CAPRARAARRAGNASASA [FS-1550],4.8 (active),6.53 (active),7.08 (active)
CARRARQARRAGNASASA [FS-1071],-0.692 (inactive),0.798 (inactive),2.53
CASLRAFTEAAGNASASA [HC1538],-0.614 (inactive),-1.13 (inactive),0.282 (inactive)
CAVGSKQRRIAGNASASA [FS-631],-0.93 (inactive),-0.511 (inactive),-0.419 (inactive)
CAYLARNARIAGNASASA [FS-319],-0.614 (inactive),-1.5 (inactive),0.218 (inactive)
CAGLSRHRRIAGNASASA [FS-1329],4.21 (active),4.36 (active),4.6 (active)
CAEINRPRRIAGNASASA [FS-156],0.686 (inactive),-0.166 (inactive),0.217 (inactive)
CATLGRHRRIAGNASASA [FS-305],0.637 (inactive),4.75 (active),4.61 (active)
CALYNRTRRIAGNASASA [FS-61],-0.475 (inactive),0.0321 (inactive),0.723 (inactive)
CASLVRNRRIAGNASASA [FS-626],3.81 (active),7.06 (active),7.84 (active)
CANKNRLRRIAGNASASA [FS-696],2.17,3.21,3.66 (active)
CALSTGCVVIAGNASASA [HC998],-0.865 (inactive),-1.26 (inactive),1.11
CAAAGLQDCTAGNASASA [HC1523],-0.616 (inactive),-1.19 (inactive),-0.342 (inactive)
CASTHCSAHLAGNASASA [HC2515],0.673 (inactive),1.32,-0.709 (inactive)
CAASSREIRQAGNASASA [FS-1446],0.448 (inactive),1.14,0.453 (inactive)
CARSYRIVRTAGNASASA [FS-1934],5.65 (active),7.17 (active),7.79 (active)
CARSYRDSGIAGNASASA [FS-2463],0.464 (inactive),1.76,-0.62 (inactive)
CASASRNRRHAGNASASA [FS-1276],12.5 (active),11.1 (active),8.5 (active)
CAASSRWRRHAGNASASA [FS-117],6.7 (active),5.67 (active),5.46 (active)
CAAVCTRGVAAGNASASA [HC752],0.499 (inactive),0.0628 (inactive),1.04

Sequence,furin cleavage Z-score (7.5 min),furin cleavage Z-score (15 min),furin cleavage Z-score (30 min)
CANIRTGVRTAGNASASA [HC799],-0.448 (inactive),-0.243 (inactive),-0.393 (inactive)
CALARRQRRHAGNASASA [FS-266],7.59 (active),7.8 (active),6.43 (active)
CASNSLLRHHAGNASASA [HC1384],0.356 (inactive),-0.0116 (inactive),0.517 (inactive)
CAREMRALACAGNASASA [FS-2917],0.375 (inactive),-0.261 (inactive),0.24 (inactive)
CATTYCSGSWAGNASASA [HC1869],-2.31 (inactive),-0.739 (inactive),-0.526 (inactive)
CAGAVYTFYGAGNASASA [HC553],-0.781 (inactive),-1.17 (inactive),-0.823 (inactive)
CADYEVVTSTAGNASASA [HC2289],0.403 (inactive),0.654 (inactive),0.0996 (inactive)
CASSKRNRRHAGNASASA [FS-1418],10.5 (active),12 (active),10.1 (active)
CARSHRSCRTAGNASASA [FS-1792],0.788 (inactive),2.22,3.59 (active)
CARCYRSCETAGNASASA [FS-1688],-1.32 (inactive),0.463 (inactive),-0.398 (inactive)
CARSHRMRRHAGNASASA [FS-1272],12.9 (active),13.7 (active),9.81 (active)
CASHARPRWIAGNASASA [HC1653],0.938 (inactive),1.44,0.423 (inactive)
CAAEEDEREIAGNASASA [HC1291],-0.251 (inactive),-1.7 (inactive),-0.863 (inactive)
CAFTFSPRRHAGNASASA [HC306],-1.3 (inactive),-0.113 (inactive),-0.24 (inactive)
CARSHRDTATAGNASASA [FS-1791],0.447 (inactive),1.01,-0.325 (inactive)
CASSKRAEAPAGNASASA [FS-2852],-1.06 (inactive),-1.45 (inactive),0.412 (inactive)
CASARRGREIAGNASASA [HC662],7.44 (active),8.55 (active),8.19 (active)
CAYLTRDPTTAGNASASA [HC1562],-1.51 (inactive),-0.691 (inactive),-1.7 (inactive)
CADWEVVTSTAGNASASA [HC2288],-1.03 (inactive),-0.418 (inactive),-0.194 (inactive)
CAKANLLSVEAGNASASA [HC1410],-0.514 (inactive),-0.264 (inactive),-1.3 (inactive)
CASCPCSAHLAGNASASA [HC2500],0.854 (inactive),-0.381 (inactive),0.717 (inactive)
